Compounds with a hit are over-represented: about 5.2% of the library has one in this group of screens.
CendR NRP1 mod = NRP-1/CendR interaction modulation. O14786. FAM-RPARPAR peptide binding to NRP-1, fluorescence polarization. inhibition, % at 25 µM. hit rate 0.85% among 360,000;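 active = inhibition or corrected inhibition above about 18%, plus a signal ratio from 0.5 to 1.5, limit read from the data, passing the limit was not always enough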
PfM18AAP inh = PfM18AAP enzyme inhibition | hit rate 1.2% among 290,000 | inhibition, % at 7.35 µM | recombinant PfM18AAP, H-Glu-NHMec fluorogenic cleavage;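 active = inhibition above the campaign mean inhibition over all tested compounds plus 3 SD, cut at about 28% in these data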;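 note: 0% = plate median of test compound wells and 100% = 2 mM ZnCl2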
APOBEC3A inh = blocks human APOBEC3A ssDNA deamination; P31941; recombinant A3A, FAM/TAMRA ssDNA deamination fluorescence; inhibition, % at 20 µM; hit rate 0.41% among 330,000; AID 493011;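 active = at least 40% inhibition at 20 µM here, with at most 30% in a related deaminase screen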;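 note: plate controls were A3A with DMSO for no effect and wells lacking A3A enzyme for full effect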
ALR H2O2 inh = blocks human ALR sulfhydryl oxidase activity; P55789; purified ALR, DTT oxidation, H2O2 HRP-luminol luminescence; inhibition, % (no concentration beside the values); hit rate 3.8% among 290,000;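 active = mean replicate inhibition above about 79%, with every replicate also reaching it, limit read from the data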
Target sequence (P55789 whole entry, looked up): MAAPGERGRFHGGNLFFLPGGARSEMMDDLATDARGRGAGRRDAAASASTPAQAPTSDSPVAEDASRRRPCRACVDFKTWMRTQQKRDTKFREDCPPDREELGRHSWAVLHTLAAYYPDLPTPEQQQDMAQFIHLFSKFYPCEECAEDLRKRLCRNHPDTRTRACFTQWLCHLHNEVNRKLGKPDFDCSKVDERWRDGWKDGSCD
A3G deaminase = APOBEC3G (human) deaminase inhibition | recombinant A3G, ssDNA deamination FAM/TAMRA fluorescence | inhibition, % at 20 µM | hit rate 0.28% among 330,000;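 active = inhibition of at least 40% at 20 µM, with no more than 30% in the related APOBEC3A deaminase screen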;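 note: plate controls were DMSO wells with A3G for no effect and wells lacking A3G enzyme for full effect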
Target sequence (Q9HC16 whole entry, looked up): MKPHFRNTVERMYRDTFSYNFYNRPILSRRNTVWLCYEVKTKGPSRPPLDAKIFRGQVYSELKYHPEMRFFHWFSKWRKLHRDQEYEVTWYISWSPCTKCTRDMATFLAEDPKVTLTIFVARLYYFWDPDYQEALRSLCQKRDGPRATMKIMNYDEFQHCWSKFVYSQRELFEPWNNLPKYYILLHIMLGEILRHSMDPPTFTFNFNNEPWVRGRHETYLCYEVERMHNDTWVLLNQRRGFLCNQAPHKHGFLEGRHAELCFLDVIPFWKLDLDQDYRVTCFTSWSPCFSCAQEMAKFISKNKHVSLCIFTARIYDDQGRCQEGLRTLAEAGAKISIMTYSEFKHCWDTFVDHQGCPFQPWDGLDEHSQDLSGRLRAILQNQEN
Yeast superoxide = yeast age-related superoxide inhibition as caloric restriction mimetic; S. cerevisiae aged cells, superoxide DHE fluorescence; stronger effect = lower value; superoxide response (% of plate mean), % at 10 µM; hit rate 0.18% among 330,000; AID 2690;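 active = superoxide response under a set limit, about three screen SD below normal, cut at about 65% in these data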;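 note: yeast aged for seven days with compound at 30 °C before DHE staining; 100% = average MFI of all compound-treated wells on the plate with controls excluded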
A3A conf = APOBEC3A (human) deaminase inhibition, confirmed. hit rate 63% among 1,400. recombinant A3A, ssDNA deaminase UDG fluorescence assay. inhibition, % at 20 µM. shares compounds with APOBEC3A inh;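 active = inhibition reaching a set limit, 80% of the first screen's cutoff, at 20 µM in any replicate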;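 note: plate controls were DMSO wells with A3A for no effect and wells lacking A3A enzyme for full effect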
UDG ctr A3A = counter-screen for APOBEC3A inhibitors: UDG; shares compounds with APOBEC3A inh; UDG counterscreen, FAM/TAMRA uracil oligo fluorescence; inhibition, % at 20 µM; 1,000 tested, under 10 active; AID 504714; call rule not given here
Active calls of the source: *; / = no result given.

SMILES	CendR NRP1 mod	PfM18AAP inh	APOBEC3A inh	ALR H2O2 inh	A3G deaminase	Yeast superoxide	A3A conf	UDG ctr A3A
COc1ccc(CC(=O)OCC(=O)NC(=O)NC2CCCC2)cc1	2	/	-1	0	4	100	/	/
Cc1ccc2nc(SCC(=O)NCc3ccco3)c(C#N)cc2c1	-14	-12	0	48	-4	102	/	/
CCOC(=O)N1CCN(C(=O)C2CC(=O)N(c3ccc(OC)cc3)C2c2ccc(OC)cc2)CC1 (stereo not given)	10	-15	-4	-2	-2	110	/	/
O=C(NCc1ccc2c(c1)OCO2)c1cc(-n2cnnc2)ccc1Cl	-4	12	57*	-6	12	93	72*	-1
Oc1ccccc1/C=N/[n+]1ccccc1	-10	-2	69*	-22	15	95	66*	-1
CC(C)(C)c1ccc(OCC(=O)Nc2ccc3c4c(cccc24)C(=O)NC3=O)cc1	8	-6	/	/	/	/	/	/
Nc1ccc(-c2ccc(N)c(C(=O)O)c2)cc1C(=O)O	-13	16	48*	83*	12	103	37*	1
CCc1nc2ccc(C(=O)NCCCN3CCCC3=O)cn2c1N(C)C(=O)COc1ccccc1	1	/	/	/	/	/	/	/
COC(=O)c1c(C(=O)OC)c(-c2ccc(C(C)(C)C)cc2)n2c1CS(=O)C2 (stereo not given)	17	-8	4	-22	-1	95	/	/
O=C(CCN1C(=O)COc2ccccc21)NCc1ccco1	-6	2	64*	-1	-1	103	7	5
O=C(OCc1cc(=O)n2c(n1)sc1ccccc12)c1ccc(O)cc1O	22	-4	62*	-7	23	106	23*	0
Cc1ccc(Cl)c(OCC(=O)Nc2cccnc2)c1	-3	0	44*	-3	4	97	-3	/
Cc1ccc(S(=O)(=O)N2CCCCC2)cc1C(=O)N1CCCC1	8	-2	-1	-5	-3	90	/	/
COc1ccc(/C=C\c2onc(C)c2S(=O)(=O)N2CCC(C(=O)NCc3ccco3)CC2)cc1	5	2	7	1	2	101	/	/
O=C(CN1CCN(S(=O)(=O)c2ccccc2)CC1)Nc1ccc2c(c1)OCO2	6	5	1	-7	3	103	/	/
N#Cc1ccc(NC(=S)Nc2ccccc2)cc1	-2	2	44*	21	0	95	-7	-4
CCOc1cc(CNn2cnnc2)cc(Br)c1OCC(=O)NC1CCCCC1	-6	-7	3	-4	-1	91	/	/
CCOC(=O)COc1ccc2c(c1)c(C(C)=O)c(C)n2-c1ccc(OC)cc1	4	3	-3	-2	-6	102	/	/
CCOC(=O)N1CCN(S(=O)(=O)c2ccc(C(=O)N(CCN(CC)CC)c3nc4c(C)cccc4s3)cc2)CC1	-6	-6	0	6	-4	87	/	/
O=C(COc1cccc(C(F)(F)F)c1)NCC(c1ccco1)N1CCCC1 (stereo not given)	-43	/	46*	/	2	83	3	/
O=C1C=C(O)CC(c2ccco2)C1 (stereo not given)	-31	12	46*	-6	13	88	53*	-4
COc1ccc(C(=O)NNC(=O)COc2ccc(Cl)cc2)c(OC)c1	2	22	-3	-12	-7	75	/	/
CC(C)(C)c1ccc(NC(=O)c2cc(C3CCCN(S(=O)(=O)c4cccc5cccnc45)C3)on2)cc1 (stereo not given)	2	/	/	/	/	/	/	/
C=CCNC(N)=S	-2	-4	-2	-11	-10	100	/	/
Cc1ccc(N(C)/N=C/c2ccc(Cl)cc2Cl)nn1	-13	-6	2	-11	2	97	/	/
SMILES	CendR NRP1 mod	PfM18AAP inh	APOBEC3A inh	ALR H2O2 inh	A3G deaminase	Yeast superoxide	A3A conf	UDG ctr A3A
COc1ccc2c(c1)c(=O)oc1cc(OCC(=O)N3CCC(C)CC3)ccc12	-18	-10	54*	3	28	93	49*	-1
CCN(CC)CCCNC(=O)C1CCN(c2ncnc3c2sc2cccc(F)c23)CC1	-6	-1	48*	-3	-1	101	2	1
CCOC(=O)c1c(NC(=O)COC(=O)Cc2n[nH]c(=O)c3ccccc23)sc(C(=O)N(C)C)c1C	-5	/	0	/	-2	106	/	/
C=CC#CC1(O)CC(C)[N+](C)(C)CC1C (stereo not given)	11	2	56*	-1	28	95	71*	-1
COc1ccc(C2SCC(=O)N2c2ccccc2)cc1 (stereo not given)	-8	-15	-1	/	-7	99	/	/
Cc1c2ccccc2cc(Cc2ccccc2)[n+]1C	10	0	43*	7	8	98	60*	-3
Nc1ccc(C(=O)OCCCc2nc3ccccc3[nH]2)cc1	-6	-1	8	-2	0	81	/	/
CCN1CCN(c2ccc(S(=O)(=O)N3CCCCC3)cc2NC(=O)c2ccc([N+](=O)[O-])o2)CC1	-2	/	53*	-84	5	88	33*	/
CCN1CCN(c2ccc(NC(=O)c3ccc(Cl)c(S(=O)(=O)N4CCCC4)c3)cc2)CC1	-9	/	40*	/	1	/	15	/
O=c1[nH]c2sc3c(c2c(=O)n1Cc1ccccc1)CCC3	-12	1	-2	56	-2	98	/	/
CC1(C)CC(=O)C(C(=O)C2CCN(S(=O)(=O)c3ccccc3)CC2)C(=O)C1	-2	-1	47*	-6	-7	110	-5	1
NC(Cc1c[nH]c2ccc(OCc3ccccc3)cc12)C(=O)O (stereo not given)	-1	0	1	-13	-4	89	/	/
COC(=O)[C@@]12CCCCN1[C@H](c1ccc(-c3cc(C(C)=O)cs3)c(OC)c1)[C@H]1C(=O)N(C)C(=O)[C@H]12	0	/	2	/	-12	108	/	/
COc1ccc(Cl)cc1NC(=O)c1cccc(-n2cnnn2)c1	22*	/	48*	/	-14	/	8	3
O=C(c1cc([N+](=O)[O-])ccc1N1CCOCC1)N1CCN(c2ccc([N+](=O)[O-])cc2)CC1	8	/	56*	/	6	108	5	/
CC[n+]1c(/C=C/c2ccc(OC)c(OC)c2)ccc2ccccc21	-27	4	79*	20	-14	106	93*	0
Cc1cc(NC(=O)c2cc(-c3ccncc3)nc3ccccc23)ccc1Br	-16	/	-1	-4	-3	147	/	/
COc1ccc(CN2CCCCCC2)cc1Br	3	-4	-5	0	-13	94	/	/

Screening data as filed in PubChem.
